In PubChem BioAssay (NCI):
Compounds without any hit were thinned out: in the full panel of roughly 83,000, 20% have a hit.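 48-hour exposure, single concentration, 96-well plates; percent growth endpoint where 0 means no net growth. Active: below 10.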 Values without a mark were called inactive. Calls of active or inactive are those of the source.

Test system: MDA-MB-468 breast
Assay: NCI-60 one-dose screen, 48 h (100 = growth as untreated, 0 = no growth, -100 = all killed)
Conditions: 10 µM unless noted

Structure (SMILES) | growth
Fc1c[c-]c(-c2ccccn2)c(F)c1.[CH3-].[Pt+2].c1ccc(P(C[PH+](c2ccccc2)c2ccccc2)c2ccccc2)cc1 | -38.3% (active)
COc1cc(OC)c2c(c1)c1nc3cc(C)c(C)cc3nc1n2CCN(C)C | 117%
CCCn1cnc2c(c1=N)C(c1ccc(F)cc1)c1sc3c(C)cccc3c1O2 (configuration not stated) | -26.7% (active)
CC(O)CCC(C)[N+](=O)[O-] (configuration not stated) | 107%
O=C1c2[nH]cc(CN[C@@H]3CCCN3)c2C(=O)c2c1c(O)c1ccccc1c2O | -92.4% (active)
COc1cc(/C=C\C(C)=N\Nc2ccccc2)ccc1O | 49%
COC(=O)c1nc(=S)[nH]c(C(=O)OC)c1C(=O)c1ccc(Cl)c(Cl)c1 | 105%
COC(=O)[C@]12CC[C@@H](C)[C@H](C)[C@@H]1C1=CC[C@@H]3[C@@]4(C)C(c5cnco5)=C[C@@](C)(CO)C4=CC[C@@]3(C)[C@]1(C)CC2 | 17%
CCN1CCN(C(=O)[C@]23CC[C@@H](C)[C@H](C)[C@@H]2C2=CC[C@@H]4[C@@]5(C)C/C(=C/c6cccnc6)C(=O)C(C)(C)[C@@H]5CC[C@@]4(C)[C@]2(C)CC3)CC1 | 16.4%
O=C1NC(=O)/C(=C/c2ccc(Cl)cc2Cl)N1 | 130%
C=CC1=NC(C)(C)CC(C)O1 (configuration not stated) | 109%
CCc1nn2c(C)cc(C)nc2c1Cc1ccc(/C=C/CN2CCN(CCOCCOCCN3CCN(C/C=C/c4ccc(Cc5c(CC)nn6c(C)cc(C)nc56)cc4)CC3)CC2)cc1 | -6.16% (active)
